Screening data as filed in PubChem.
Shown are actives, neighbours in structure and some others; about 7.5% of the full set was active somewhere.
SMN2 splice up = enhancers of SMN2 splice variant expression; HEK293 SMN2-luciferase splicing reporter, luminescence, 30-36 h; Potency, µM (doses to about 46.1 µM), for the others: top-dose activity change, positive = activation, usual class: activators; 210,000 compounds, 2.8% hits; AID 1458; note: % of control where 0% means no effect; nearly all actives have a fitted effect of over 55% in size
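HEK293 cells carry an SMN2 minigene-luciferase reporter in which exon 7 inclusion puts luciferase in frame. Cells were seeded at 2000 cells/well, attached for 10-12 hours, then exposed to compounds for 30-36 hours at 37C before ONE-Glo luminescence.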
NPC1 promoter act = activates the NPC1 promoter | Huh7 NPC1 promoter luciferase reporter, 24 h | AID 485313 | Potency, µM (highest dose often 9.22 µM), for inactives: top-dose activation, usual class: activators | 320,000 compounds, 2.4% hits; note: % of control where 0% means no effect; nearly all actives have a fitted effect of over 60% in size
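Luciferase expression driven by the NPC1 promoter was measured in stably transfected Huh7 cells after a 24 h compound incubation, using a luciferase reagent and a luminescence read.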
ELG1 genotoxic = induces genotoxicity in HEK293T cells with luciferase-tagged ELG1 | AID 504466 | Potency, µM (doses to about 46 µM), without a hit: at the highest dose activity change, positive = activation, most hits filed as activators | 330,000 compounds, 1.3% hits | HEK293T ELG1-luciferase reporter, luminescence, 16 h; note: % of control where 0% means no effect; nearly all actives have a fitted effect of over 60% in size
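DMSO vehicle served as control against compound-treated ELG1-luciferase HEK293T cells; exposure lasted 16 hr at 37 °C and 5% CO2, followed by ONE-Glo luminescence detection after 30 min.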
Rab9 prom act = Rab9 promoter activation | Huh7 Rab9 promoter-luciferase reporter, luminescence, 24 h | Potency, µM (doses to about 9.22 µM), without a hit: at the highest dose activation, negative = inhibition, actives largely listed as activators | 320,000 compounds, 2.8% hits; note: % of control where 0% means no effect; nearly all actives have a fitted effect of over 60% in size
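Huh7 cells stably carrying a Rab9 promoter-luciferase reporter, 1500 cells per well in OP-MEM I with 10% FBS, treated with compound 24 hours at 37C. Luciferase activity read by luminescence after 10 minutes with Amplite reagent.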
KinaseGlo FLuc = blocks Kinase-Glo luciferase, a counter-screen artifact. Kinase-Glo luciferase, ATP luminescence, 8 min. Potency, µM (doses to about 38.3 µM), without a hit: at the highest dose activity change, negative = inhibition, usual class: inhibitors. AID 1379. Q27757. 200,000 compounds, 0.28% hits; note: % is set by controls: 0 for no effect and ±100 for the full control effect; nearly all actives have a fitted effect of over 60% in size
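Compound is pinned into ATP-containing buffer (10 uM ATP, imidazole pH 7.2, 7 mM MgCl2). Kinase-Glo luciferase reagent is then added. Light output is recorded following an 8-min room-temperature incubation.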
FLuc modulator = firefly luciferase modulation, counter-screen for miR-21 project. AID 588342. purified FLuc, Km substrates, luminescence inhibition. Potency, µM (titrated, usually from 57.5 µM), without a hit: top-dose activity change, negative = inhibition, hits mostly inhibitors. 360,000 compounds, 6.9% hits;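 note: plate controls were vehicle for no effect and reference inhibitor for full effect; nearly all actives have a fitted effect of over 55% in size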
Target sequence (P08659 whole entry, looked up): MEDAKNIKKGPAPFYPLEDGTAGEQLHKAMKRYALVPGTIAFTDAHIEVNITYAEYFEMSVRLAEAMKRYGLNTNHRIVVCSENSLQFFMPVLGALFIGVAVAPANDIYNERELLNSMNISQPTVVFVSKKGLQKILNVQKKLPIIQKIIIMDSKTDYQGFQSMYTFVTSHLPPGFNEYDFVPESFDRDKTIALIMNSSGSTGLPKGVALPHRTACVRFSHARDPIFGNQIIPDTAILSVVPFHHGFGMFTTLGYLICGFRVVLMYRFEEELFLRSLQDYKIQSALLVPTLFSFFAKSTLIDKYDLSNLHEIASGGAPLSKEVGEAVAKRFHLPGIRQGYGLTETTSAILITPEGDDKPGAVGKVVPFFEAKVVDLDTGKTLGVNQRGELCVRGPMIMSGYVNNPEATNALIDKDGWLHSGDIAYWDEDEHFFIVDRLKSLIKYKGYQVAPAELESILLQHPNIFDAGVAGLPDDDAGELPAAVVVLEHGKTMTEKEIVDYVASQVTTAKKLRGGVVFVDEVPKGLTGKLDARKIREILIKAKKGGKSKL
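Purified P. pyralis luciferase (10nM final) with 10uM D-luciferin and 10uM ATP (Km levels) in 50mM Tris acetate pH 7.5, 10mM Mg acetate, 0.01% Tween-20, 0.05% BSA; qHTS 6-point titration, ~60 µM downward; luminescence read.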
The depositor's hits bear a star; ? = inconclusive; / = no result shown. Calls come from the whole dose curve; as a rule, active = well fitted curve in the direction sought with a large enough effect; inconclusive = small, poorly fitted or top-dose-only effect, or another doubt; inactive = no such curve, though single readings can be large; an effect the other way counts as inactive or inconclusive. Potency is the fitted concentration of half-maximal effect.

SMILES | SMN2 splice up | NPC1 promoter act | ELG1 genotoxic | Rab9 prom act | KinaseGlo FLuc | FLuc modulator
COc1ccc(Nc2nc3ccccc3c(=O)[nH]2)cc1 | / | -5% | 5% | 4% | / | -19%
O=C(O)COc1ccc(/C=N/NC(=O)COc2nsnc2N2CCOCC2)cc1 | / | 2% | 2% | -1% | 3% | -4%
CCCc1nc2sc3c(c2c(=O)[nH]1)CCCC3 | / | -2% | 1% | 1% | -2% | ?
O=C(NCc1ccccn1)Nc1cc(Cl)cc(Cl)c1 | / | -1% | -1% | 2% | / | 2%
Cc1ccc2cccc(OCCCOc3ccccc3F)c2n1 | / | -2% | 3% | 13% | / | 19µM*
COc1ccc(CNC(=O)CSc2nnc3c(n2)[nH]c2ccc(OC)cc23)cc1 | / | 0% | -1% | 6% | / | 3%
COc1ccc(Cn2ccnc2SCC(=O)Nc2ccc3c(c2)OCCO3)cc1 | / | / | / | / | / | -6%
O=C(CCSc1ccccc1)NCCSCc1ccccc1 | 6% | 3% | 1% | -4% | -1% | 21µM*
O=C(C#Cc1ccccc1)Nc1cccc(F)c1 | / | -9% | -1% | 0% | / | 4.3µM*
Cc1c(C)n(C)c2ccc(C(=O)NCCCN3CCCC3)cc12 | / | -1% | 6% | -9% | / | 0%
O=C(O)c1ccccc1-c1ccccc1C(=O)Nc1ccc(-c2nc3cc(Cl)ccc3o2)cc1 | / | 1% | 17% | 14% | / | 15µM*
COC(=O)c1ccccc1NC(=O)CSc1nc(-c2ccccc2)cc(C(F)(F)F)n1 | 3% | / | / | / | / | -7%
CC(=O)OC[C@@]1(O)C[C@@]23CC[C@@H]4c5ccoc5CC[C@@]4(C)[C@@H]2CCC1C3 | 3% | / | / | / | 1% | /
CN(C)c1ccc(N=Nc2ccc(S(N)(=O)=O)cc2)cc1 | / | 1µM* | 21µM* | 2.8µM* | / | 2.7µM*
COc1cc(-c2nc(-c3ccc(Br)o3)no2)cc(OC)c1OC | -6% | -1% | -3% | -4% | -4% | 2%
COc1ccc(C2(c3ccc(OC)cc3)NC(=O)N(CC(=O)N(C)c3ccccc3)C2=O)cc1 | / | 3.5µM* | ? | 2.2µM* | / | 19µM*
Cc1ccc2c(c1)c1nnc(SCC(=O)N3CCCc4ccccc43)nc1n2CC(=O)O | / | 3.5µM* | ? | 3.5µM* | 10µM* | 6.7µM*
COc1ccc2nc(N=Nc3ccc(N(C)C)cc3)sc2c1 | -5% | 0.32µM* | ? | 0.71µM* | 11µM* | 0.067µM*
N/C(=N\OC(=O)c1cccc2ccccc12)c1cccnc1 | / | 20% | ? | 28% | -5% | 12µM*
CCOc1cc(/C=N/NC(=O)c2ccc(N(C)S(=O)(=O)c3ccccc3)cc2)ccc1OC | / | 2% | -11% | 1% | / | 2%
CCCSc1nc2sc3c(c2c(=O)n1-c1ccc(C)cc1)CCCC3 | -1% | / | / | / | / | 2%
COc1ccccc1/C=C1\SC(=S)N(CC(=O)NC2CCS(=O)(=O)C2)C1=O (configuration not stated) | / | -3% | 0% | 3% | / | 13µM*
N#Cc1ccc(N=c2ssnc2Cl)cc1 | 14% | 9% | 0% | 9% | -4% | 15µM*
c1ccc(OCc2cc(-c3ccccc3)no2)cc1 | ? | ? | 17% | 2.8µM* | -1% | 12µM*
COc1cccc(N=Nc2ccc3ccccc3c2O)c1 | / | ? | ? | 4µM* | / | 0.34µM*
O=C(Nc1nc2cc3c(cc2s1)OCCO3)c1ccc(N2C(=O)CCC2=O)cc1 | / | ? | 5% | 12% | / | ?
O=C1NC(=S)S/C1=C\C=C\c1ccc([N+](=O)[O-])o1 | / | -43% | ? | -49% | / | 24µM*
